# The campaign covered roughly 310,000 compounds. About 1,700 (0.55%) were called active. The sample holds actives, similar compounds and a random draw of the others, so the mix is not that of the screen. Cut-off read from the data, not from the text of the source: active = inhibition above about 50%; inactive = the rest.
# Target: Histone-lysine N-methyltransferase NSD2 (Homo sapiens) (UniProt O96028)
# Test: blockers of NSD2 lysine methylation activity – biochemical, AlphaScreen, single concentration, set 2, primary screen (AID 743445)
# Conditions: NSD2 peptide methylation, 120 min, at 12.5 µM, hits give high values
# Chain of Histone-lysine N-methyltransferase NSD2 (Homo sapiens) (O96028 whole entry, looked up): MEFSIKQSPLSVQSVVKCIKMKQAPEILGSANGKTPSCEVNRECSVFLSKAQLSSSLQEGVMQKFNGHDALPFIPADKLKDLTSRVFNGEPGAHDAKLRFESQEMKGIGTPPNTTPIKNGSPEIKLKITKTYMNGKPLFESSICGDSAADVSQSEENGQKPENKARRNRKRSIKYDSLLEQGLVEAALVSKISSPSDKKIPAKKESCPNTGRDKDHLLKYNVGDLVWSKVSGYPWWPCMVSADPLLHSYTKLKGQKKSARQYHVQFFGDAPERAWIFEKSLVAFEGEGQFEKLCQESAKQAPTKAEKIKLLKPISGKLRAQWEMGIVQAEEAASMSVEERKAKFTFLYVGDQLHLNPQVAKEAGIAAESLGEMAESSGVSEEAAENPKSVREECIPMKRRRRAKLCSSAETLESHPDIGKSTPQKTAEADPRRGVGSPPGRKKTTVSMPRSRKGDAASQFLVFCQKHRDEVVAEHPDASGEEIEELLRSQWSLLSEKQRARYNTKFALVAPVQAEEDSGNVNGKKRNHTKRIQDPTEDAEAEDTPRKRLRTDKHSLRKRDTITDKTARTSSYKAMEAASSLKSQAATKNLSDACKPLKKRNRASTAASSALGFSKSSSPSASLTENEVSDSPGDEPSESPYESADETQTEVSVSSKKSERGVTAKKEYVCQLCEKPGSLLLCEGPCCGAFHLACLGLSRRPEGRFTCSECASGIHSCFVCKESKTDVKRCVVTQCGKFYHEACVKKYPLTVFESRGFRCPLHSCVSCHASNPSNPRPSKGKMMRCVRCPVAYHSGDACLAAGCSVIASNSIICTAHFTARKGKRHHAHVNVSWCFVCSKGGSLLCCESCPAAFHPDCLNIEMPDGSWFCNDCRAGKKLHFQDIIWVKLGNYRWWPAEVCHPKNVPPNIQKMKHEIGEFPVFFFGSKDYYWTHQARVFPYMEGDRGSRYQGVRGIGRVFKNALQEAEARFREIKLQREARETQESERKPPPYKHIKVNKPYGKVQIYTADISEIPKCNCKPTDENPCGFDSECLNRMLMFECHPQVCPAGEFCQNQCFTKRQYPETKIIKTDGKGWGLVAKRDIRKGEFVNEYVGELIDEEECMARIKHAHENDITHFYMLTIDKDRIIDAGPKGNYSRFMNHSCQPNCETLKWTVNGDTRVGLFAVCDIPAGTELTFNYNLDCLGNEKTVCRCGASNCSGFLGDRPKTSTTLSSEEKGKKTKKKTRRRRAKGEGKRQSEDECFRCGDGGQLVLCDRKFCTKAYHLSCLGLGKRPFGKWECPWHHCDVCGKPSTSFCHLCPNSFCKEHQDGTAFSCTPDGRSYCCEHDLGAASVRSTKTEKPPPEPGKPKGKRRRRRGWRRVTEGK
row,SMILES,inhibition
1,COc1cccc(N2C(=O)NC(=O)/C(=C\c3cn(C)c4ccccc34)C2=O)c1,1.25% (inactive)
2,O=c1c2ccccc2nc(CBr)n1-c1ccc(Cl)cc1,-1.22% (inactive)
3,Cc1cc(N2C(=O)C3CCCN3C2c2ccc(Cl)c(Cl)c2)no1 (stereo not given),84.4% (active)
4,CC(=O)OC1C2(CC3N4C(=O)C5(CO)SSC4(CC31O)C(=O)N5C)OC(C)C(C)(C)C2=O (stereo not given),133% (active)
5,CC12CCC(O)CC1CCC1C2CCC2(C)C(C(=O)CC(O)C(F)(F)F)CCC12 (stereo not given),-0.54% (inactive)
6,O=C(c1ccccc1)C(O)(CN1CCCCC1)c1ccccc1 (stereo not given),1.13% (inactive)
7,Cc1cc(/C=C2/C(=O)NC(=O)N(Cc3ccco3)C2=O)c(C)n1-c1ccc(C(=O)O)cc1,36.8% (inactive)
8,COc1cccc(N2C(=O)NC(=O)/C(=C\c3ccc([N+](=O)[O-])s3)C2=O)c1,59% (active)
9,C[C@]12CCCCC1=CC(=O)C1C2CC[C@@]2(C)C1C[C@@H](F)[C@@H]2O (stereo not given in full),-1.58% (inactive)
10,Cc1ccccc1N1C(=O)NC(=O)/C(=C\c2cc(C)n(C)c2C)C1=O,5.19% (inactive)
11,COc1ccc(CN2C(=O)NC(=O)/C(=C\c3ccc(OC)c(OC)c3OC)C2=O)cc1,1.88% (inactive)
12,COc1ccc(C2C=C(C)Oc3c2c(=O)oc2ccccc32)cc1OC (stereo not given),1.06% (inactive)
13,O=C1NC(=O)C(Cc2ccccc2)C(=O)N1,-1.35% (inactive)
14,CCN1C(=O)NC(=O)C2(CCCC2)C1=O,27.8% (inactive)
15,CO[C@H]([C@H](C)/C=C/N(C)C=O)[C@@H](C)C(=O)CC[C@H](C)[C@H](O)[C@H](C)[C@H]1OC(=O)/C=C/C(C)=C/[C@H](O)[C@H](OC)C[C@@H]2C=CC[C@@H](C[C@H](OC)[C@@]3(CO3)[C@@H](OC)C[C@@H](OC)[C@@H]1C)O2,-2.92% (inactive)
16,O=C1NC(=O)N(c2ccc(F)cc2)C(=O)/C1=C/c1ccc2c(c1)CCCN2Cc1ccccc1,16.6% (inactive)
17,O=c1c2ccccc2[nH]c(=S)n1-c1cccc(Cl)c1,-7.59% (inactive)
18,c1cc2c(c(NC3=NCCCS3)c1)CCCC2,8.89% (inactive)
19,CCC(C)(O)C(=O)OC1C(=O)OC2CC3C(C)=CC(=O)C(O)C3(C)C3C4(O)OCC23C1C(C)C4O (stereo not given),-0.572% (inactive)
20,CC(=O)C1(O)CCC2C3CCC4=C(Cl)C(=O)CCC4(C)C3CCC21C (stereo not given),-5.24% (inactive)
21,O=C1NC(=O)N(c2ccccc2)C(=O)/C1=C/c1ccc([N+](=O)[O-])s1,73.4% (active)
22,O=P(OC1=CCCCC1)(c1ccccc1)c1ccccc1,1.12% (inactive)
23,CC(=CCOc1ccc2ccc(=O)oc2c1)C1=CC(=O)C(C)(C)O1,0.448% (inactive)
24,O=C1NC(=O)C(CCOc2ccccc2)(CCc2ccccc2)C(=O)N1,1.16% (inactive)
25,Cc1c(C(=O)O)cccc1-n1c(C)cc(/C=C2\C(=O)NC(=O)N(c3ccc4c(c3)OCO4)C2=O)c1C,65.9% (active)
